Experimental data published in PubChem BioAssay (Tox21).
Where “and” joins values, the source holds several entries; their conditions need not be identical. Identical values can stand only once. The source holds several records for some structures; these can differ, active in one and inactive in another. Calls of active or inactive are those of the source. A call without a number means that no potency is given here. Unless noted, calls follow the shape of the dose curve; as a rule, active = well fitted curve in the direction sought with a large enough effect in the repeat runs; inconclusive = weak or mixed curves; inactive = no such curve, though single readings can be large; an effect the other way counts as inactive or inconclusive.

Experiments:
[1] = qHTS assay for identifying genotoxic compounds that show differential cytotoxicity against isogenic chicken DT40 cell lines with known DNA damage response pathways - wild type cell line (AID 743012); also: nearly all actives have a fitted effect of over 60% in size; also: potency is read from the fitted curve at half-maximal effect
Procedure, shortened: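 Wild type DT40, 300 cells/well, ~0.5 h settle at 37 C/5% CO2; compounds in DMSO added by pintool; 40 h at 37 C/5% CO2; CellTiter-Glo, 30 min RT; luminescence.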

[2] = qHTS assay for identifying genotoxic compounds that show differential cytotoxicity against isogenic chicken DT40 cell lines with known DNA damage response pathways - Rev3 mutant cell line (AID 743014); also: nearly all actives have a fitted effect of over 55% in size; also: potency is read from the fitted curve at half-maximal effect
[3] = qHTS assay for identifying genotoxic compounds that show differential cytotoxicity against isogenic chicken DT40 cell lines with known DNA damage response pathways - Rad54/Ku70 mutant cell line (AID 743015); also: nearly all actives have a fitted effect of over 60% in size; also: potency is read from the fitted curve at half-maximal effect
[4] = qHTS assay to identify small molecule antagonists of the androgen receptor (AR) signaling pathway - cell viability counter screen (AID 743033; also: nearly all actives have a fitted effect of over 45% in size; also: potency is read from the fitted curve at half-maximal effect)
[5] = qHTS assay to identify small molecule antagonists of the androgen receptor (AR) signaling pathway using the MDA cell line - cell viability counter screen (AID 743041; also: nearly all actives have a fitted effect of over 45% in size; also: potency is read from the fitted curve at half-maximal effect)
Procedure, shortened: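 Cells were plated at 3,000 per well and left 5 h. Compounds in DMSO were then pinned in, followed by R1881. After 16 h at 37C, CellTiter-Fluor fluorescence gave viability.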

[6] = qHTS assay to identify small molecule antagonists of the estrogen receptor alpha (ER-alpha) signaling pathway - cell viability counter screen (AID 743074; calls by dose curve;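 also: HEK293 cells carrying ER-alpha-UAS-bla reporter stimulated with 17beta-estradiol; nearly all actives have a fitted effect of over 45% in size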; also: potency is read from the fitted curve at half-maximal effect)
[7] = biological target: Estrogen receptor (Homo sapiens) (UniProt P03372); experiment: qHTS assay to identify small molecule agonists of the estrogen receptor alpha (ER-alpha) signaling pathway (AID 743075; calls by dose curve;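 also: HEK293 GripTite cells with ER-alpha and UAS-driven beta-lactamase reporter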; also: potency is read from the fitted curve at half-maximal effect)
Sequence of Estrogen receptor (Homo sapiens) (P03372 whole entry, looked up): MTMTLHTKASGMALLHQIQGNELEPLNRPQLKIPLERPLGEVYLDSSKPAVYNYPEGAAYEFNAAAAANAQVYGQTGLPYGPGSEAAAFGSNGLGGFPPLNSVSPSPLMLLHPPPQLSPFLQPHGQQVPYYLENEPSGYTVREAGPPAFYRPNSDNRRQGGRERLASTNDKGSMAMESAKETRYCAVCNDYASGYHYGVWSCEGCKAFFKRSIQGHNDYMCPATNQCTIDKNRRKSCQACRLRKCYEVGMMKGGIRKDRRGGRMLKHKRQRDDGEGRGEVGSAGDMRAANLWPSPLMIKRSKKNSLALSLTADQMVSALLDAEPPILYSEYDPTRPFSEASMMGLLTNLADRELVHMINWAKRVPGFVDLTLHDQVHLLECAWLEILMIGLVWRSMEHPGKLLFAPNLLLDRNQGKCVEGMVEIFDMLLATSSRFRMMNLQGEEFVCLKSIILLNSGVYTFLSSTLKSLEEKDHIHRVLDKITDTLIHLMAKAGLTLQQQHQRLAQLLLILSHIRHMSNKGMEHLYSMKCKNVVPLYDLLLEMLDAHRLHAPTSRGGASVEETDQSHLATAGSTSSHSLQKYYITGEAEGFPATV

[8] = biological target: Estrogen receptor (Homo sapiens) (UniProt P03372); experiment: qHTS assay to identify small molecule agonists of the estrogen receptor alpha (ER-alpha) signaling pathway using the BG1 cell line (AID 743079); conditions: BG1Luc4E2 cells, ERE-luciferase agonist, 22 h; activation: at 70.3 µM (top of the series); also: nearly all actives have a fitted effect of over 20% in size; also: potency is read from the fitted curve at half-maximal effect
[9] = qHTS assay to identify small molecule antagonists of the estrogen receptor alpha (ER-alpha) signaling pathway using the BG1 cell line - cell viability counter screen (AID 743081);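 also: compound given together with 17beta-estradiol as the ER stimulus; nearly all actives have a fitted effect of over 45% in size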; also: potency is read from the fitted curve at half-maximal effect
[10] = qHTS assay to identify small molecule antagonists of the thyroid receptor (TR) signaling pathway - cell viability counter screen (AID 743064); also: nearly all actives have a fitted effect of over 50% in size; also: potency is read from the fitted curve at half-maximal effect
Procedure, shortened: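 In rat pituitary GH3.TRE-Luc reporter cells co-exposed to compound and 1 nM T3 for 23.5 h, cytotoxicity was assessed with CellTiter-Fluor in the same wells, read by fluorescence.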

[11] = qHTS assay to identify small molecule antagonists of the thyroid receptor (TR) signaling pathway (AID 743065); also: nearly all actives have a fitted effect of over 55% in size; also: potency is read from the fitted curve at half-maximal effect
Procedure, shortened: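 Antagonism measured as loss of luciferase signal in GH3 cells stably carrying a TRE-luciferase reporter, co-treated with compound and T3 (1 nM final) for 23.5 h at 37 C. Viability was read in the same well by CellTiter-Fluor.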

[12] = tested on: thyroid hormone receptor (rat, GH3 cells); experiment: qHTS assay to identify small molecule agonists of the thyroid receptor (TR) signaling pathway (AID 743066; calls by dose curve)
[13] = biological target: Estrogen receptor (Homo sapiens) (UniProt P03372); experiment: qHTS assay to identify small molecule antagonists of the estrogen receptor alpha (ER-alpha) signaling pathway (AID 743069; active = well fitted curve in the direction sought with a large enough effect in the signal ratio in the repeat runs, not every such curve was filed as active; inconclusive = weak or mixed curves, or effect the other way; inactive = no such curve, though single readings can be large or run the other way; the % refers to the signal ratio; also: potency is read from the fitted curve at half-maximal effect)
Procedure, shortened: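 ER-alpha-UAS-bla GripTite HEK293 line; 2% charcoal-stripped FBS overnight; plated, 4 hr 37C/5% CO2; cpd in DMSO + 17beta-estradiol, 18 hr 37C; LiveBLAzer B/G FRET substrate 2 hr RT; fluorescence intensity.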

[14] = qHTS assay to identify small molecule antagonists of the estrogen receptor alpha (ER-alpha) signaling pathway using the BG1 cell line (AID 743080; calls by dose curve;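 also: BG1 cells stimulated with 17beta-estradiol alongside compound; nearly all actives have a fitted effect of over 25% in size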; also: potency is read from the fitted curve at half-maximal effect)
Procedure, shortened: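 Quantitative HTS on the Tox21 10K library: BG1 cells with endogenous ER-alpha and ERE-luciferase reporter, 17beta-estradiol stimulation, 21.5 h compound exposure, luminescence endpoint with parallel fluorescence cytotoxicity counter-read.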

Aromatase (Homo sapiens) = Aromatase (Homo sapiens) (UniProt P11511); experiment: qHTS assay to identify aromatase inhibitors (AID 743083); also: nearly all actives have a fitted effect of over 55% in size; also: potency is read from the fitted curve at half-maximal effect
Sequence of Aromatase (Homo sapiens) (P11511 whole entry, looked up): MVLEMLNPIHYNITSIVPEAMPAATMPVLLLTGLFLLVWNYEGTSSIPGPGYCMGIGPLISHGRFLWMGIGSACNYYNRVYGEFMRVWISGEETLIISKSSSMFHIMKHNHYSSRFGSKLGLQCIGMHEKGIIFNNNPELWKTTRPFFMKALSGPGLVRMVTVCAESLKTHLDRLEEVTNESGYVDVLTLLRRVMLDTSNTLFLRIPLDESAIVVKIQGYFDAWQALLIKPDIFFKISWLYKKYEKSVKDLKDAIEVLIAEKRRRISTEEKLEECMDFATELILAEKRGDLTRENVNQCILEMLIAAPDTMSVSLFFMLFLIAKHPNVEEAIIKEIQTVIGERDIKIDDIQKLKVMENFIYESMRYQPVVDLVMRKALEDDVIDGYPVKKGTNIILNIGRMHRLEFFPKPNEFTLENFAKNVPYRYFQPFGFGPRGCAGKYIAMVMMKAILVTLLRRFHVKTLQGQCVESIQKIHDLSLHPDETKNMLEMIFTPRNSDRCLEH

[15] = biological target: Androgen receptor (Homo sapiens) (UniProt P10275); experiment: qHTS assay to identify small molecule antagonists of the androgen receptor (AR) signaling pathway using the MDA cell line (AID 743042; also: nearly all actives have a fitted effect of over 55% in size; also: potency is read from the fitted curve at half-maximal effect)
Sequence of Androgen receptor (Homo sapiens) (P10275 whole entry, looked up): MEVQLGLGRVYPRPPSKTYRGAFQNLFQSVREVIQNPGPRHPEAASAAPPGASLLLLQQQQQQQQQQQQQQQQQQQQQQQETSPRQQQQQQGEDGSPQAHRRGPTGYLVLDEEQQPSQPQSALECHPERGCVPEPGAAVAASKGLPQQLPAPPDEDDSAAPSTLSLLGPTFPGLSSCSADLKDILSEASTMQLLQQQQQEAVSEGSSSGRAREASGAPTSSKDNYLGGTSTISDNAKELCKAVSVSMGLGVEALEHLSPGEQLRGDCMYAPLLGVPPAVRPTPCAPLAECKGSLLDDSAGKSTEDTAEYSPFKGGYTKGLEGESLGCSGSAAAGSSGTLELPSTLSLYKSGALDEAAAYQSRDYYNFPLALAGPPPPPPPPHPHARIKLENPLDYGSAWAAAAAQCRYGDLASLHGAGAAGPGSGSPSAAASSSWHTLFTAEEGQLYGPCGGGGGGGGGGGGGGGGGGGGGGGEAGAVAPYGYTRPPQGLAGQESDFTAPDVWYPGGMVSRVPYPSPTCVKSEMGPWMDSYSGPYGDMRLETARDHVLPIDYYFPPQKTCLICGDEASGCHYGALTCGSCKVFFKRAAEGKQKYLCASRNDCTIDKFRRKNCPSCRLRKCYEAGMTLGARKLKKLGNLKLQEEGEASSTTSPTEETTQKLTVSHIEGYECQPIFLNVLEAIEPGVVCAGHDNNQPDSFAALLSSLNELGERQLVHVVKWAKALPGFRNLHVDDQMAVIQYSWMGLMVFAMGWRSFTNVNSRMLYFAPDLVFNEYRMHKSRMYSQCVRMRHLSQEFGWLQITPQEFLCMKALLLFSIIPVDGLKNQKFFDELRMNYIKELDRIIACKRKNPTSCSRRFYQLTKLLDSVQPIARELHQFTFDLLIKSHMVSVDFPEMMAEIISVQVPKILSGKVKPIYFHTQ
Procedure, shortened: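 Antagonist mode: compounds plus R1881 agonist added to MDA-kb2 AR-luc cells, incubated 16 h at 37C. Luciferase reporter luminescence quantified, with multiplexed CellTiter-Fluor readout for cell viability.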

[16] = biological target: Androgen receptor (Homo sapiens) (UniProt P10275); experiment: qHTS assay to identify small molecule antagonists of the androgen receptor (AR) signaling pathway (AID 743035; active = well fitted inhibition curve with a large enough effect in the signal ratio in the repeat runs, not every such curve was filed as active; inconclusive = weak or mixed curves, or effect the other way; inactive = no such curve, though single readings can be large or run the other way; the % refers to the signal ratio; also: potency is read from the fitted curve at half-maximal effect)
Procedure, shortened: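 Fluorescence from a beta-lactamase FRET substrate (LiveBLAzer B/G, 2 h, room temperature) measured inhibition of R1881-stimulated signaling in GeneBLAzer AR-UAS-bla HEK293 cells exposed to compound for 16 h at 37C.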

[17] = biological target: Androgen receptor (Homo sapiens) (UniProt P10275); experiment: qHTS assay to identify small molecule agonists of the androgen receptor (AR) signaling pathway (AID 743036; active = well fitted activation curve with a large enough effect in the signal ratio in the repeat runs, with a control signal flat, not every such curve was filed as active; inconclusive = weak or mixed curves, or effect the other way; inactive = no such curve, though single readings can be large or run the other way; the % refers to the signal ratio)
Procedure, shortened: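 Cell-based FRET reporter assay: HEK293 line with a UAS-beta-lactamase construct, compounds added in DMSO, 16 h exposure at 37C, then 2 h substrate step at room temperature and fluorescence intensity read.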

Structure (SMILES)	Potency [1]	Potency [2]	Potency [3]	Potency [4]	Potency [5]	Potency [6]	Potency [7]	activation [8]	Potency [9]	Potency [10]	Potency [11]	Potency [12]	Potency [13]	Potency [8]	Potency [14]	Potency (Aromatase (Homo sapiens))	Potency [15]	Potency [16]	outcome [17]
CC[C@]1(O)CC[C@H]2[C@@H]3CCC4=CCCC[C@@H]4[C@H]3CC[C@@]21C	8.41 µM (active)	9.44 µM (active)	13.3 µM (active)	inactive	inactive	inactive	0.5 nM [inconclusive] (active)	5.41% (active)	inactive										
CC(C)C(Br)C(=O)NC(N)=O (stereo not given)		inactive	inactive	inactive	inactive		inactive		inactive	inactive	inactive	inactive	inactive	inactive	inactive	inactive			
O=C1C(Cl)=C(Cl)C(=O)C(Cl)=C1Cl	13.6 µM (active) and 9.69 µM (active)	8.6 µM (active) and 6.86 µM (active)	17.2 µM (active) and 8.63 µM (active)	17.3 µM (active) and 21.9 µM (active)		inactive	43700 nM [activator] (active)		inactive	15.3 µM (active) and 13.7 µM (active)		inactive	54.9 µM [inconclusive] (active)	inactive	inactive	9.65 µM (active) and 9.69 µM (active)	34.2 µM (active) and 30.6 µM (active)		
Clc1ccc(C(c2ccc(Cl)cc2)C(Cl)Cl)cc1		17.5 µM (active) and 3.86 µM (active)	27.8 µM (active) and 10.9 µM (active)	inactive	inactive	inactive	inactive		inactive	24.7 µM (active) and 68.6 µM (active)	24.7 µM (active) and 43.3 µM (active)	inactive	inactive		inactive	62.1 µM (active) and inactive			
CSC(=O)c1c(C(F)F)nc(C(F)(F)F)c(C(=O)SC)c1CC(C)C		27.1 µM (active)	30.5 µM (active)	inactive	inactive	inactive	inactive		inactive	54.2 µM (active)				inactive	inactive	68.2 µM (active)			
CN1CCc2cc3c(cc2C1O)OCO3 (stereo not given)	inactive	inactive	inactive	inactive		inactive					inactive	inactive				inactive			
C[C@]12C/C(=C/O)C(=O)C[C@@H]1CC[C@@H]1[C@@H]2CC[C@@]2(C)[C@H]1CC[C@]2(C)O		49 µM (active)	13.3 µM (active) and 15.5 µM (active)	inactive and 44.1 µM (active)	inactive	inactive	674 nM [inconclusive] (active) and 783 nM [inconclusive] (active)		inactive	inactive and 61.7 µM (active)	29.8 µM (active) and 55 µM (active)	inactive	inactive	211 nM (active) and 97.8 nM (active)	inactive	inactive			
O=C(Cl)c1ccccc1F	inactive		inactive	inactive	inactive	inactive	inactive		inactive		inactive	inactive	inactive	inactive	inactive	inactive			
CC(C)N(C(=O)CCl)c1ccccc1	21.7 µM (active) and 17.2 µM (active)	2.17 µM (active) and 3.86 µM (active)	9.69 µM (active) and 7.7 µM (active)			inactive	inactive		inactive			inactive	15.5 µM [inconclusive] (active) and 6.92 µM [inconclusive] (active)			21.7 µM (active) and 27.3 µM (active)	30.6 µM (active) and 21.7 µM (active)	8.71 µM (active) and 6.92 µM (active)	inactive
FC(F)C(F)(F)OCC(Cn1cncn1)c1ccc(Cl)cc1Cl (stereo not given)		4.83 µM (active)	7.65 µM (active)	54.6 µM (active)					inactive		60.8 µM (active)					7.65 µM (active)			
CCN(CC)CCc1c[nH]c2ccccc12		inactive	inactive	inactive	inactive	inactive	inactive		inactive			inactive	inactive	inactive	inactive				
S=C=Nc1ccccc1		inactive	inactive	inactive	inactive	inactive	inactive		inactive			inactive	inactive	inactive		inactive	inactive	inactive	inactive
O=S1(=O)OCC2C(CO1)C1(Cl)C(Cl)=C(Cl)C2(Cl)C1(Cl)Cl (stereo not given)	24.3 µM (active)	10.9 µM (active)	27.3 µM (active)				inactive		inactive		48.6 µM (active)		inactive	inactive		54.5 µM (active)			
CCCCCCCCCCCCCCn1cc[n+](C)c1	217 nM (active) and 241 nM (active) and inactive	109 nM (active) and 152 nM (active) and inactive	122 nM (active) and 135 nM (active) and inactive	6.93 µM (active) and 24.3 µM (active) and inactive		48.5 µM (active) and inactive	inactive		30.7 µM (active) and 24.1 µM (active)	2.74 µM (active) and 15.2 µM (active)	1.09 µM (active) and 3.81 µM (active)	inactive	7.78 µM [inconclusive] (active) and 1.22 µM [inconclusive] (active) and inactive	inactive	1.37 µM (active) and 4.8 µM (active) and inactive	2.44 µM (active) and 5.39 µM (active) and inactive			
CCCCN(CCCC)C(=S)S		inactive		inactive	inactive	inactive	inactive		inactive	inactive	inactive	inactive	inactive	inactive	inactive	inactive			
N#Cc1ccc(N(CC(N)=O)CC(F)(F)F)cc1C(F)(F)F		inactive		inactive	inactive	inactive	inactive		inactive	inactive		inactive	inactive	inactive		inactive			
CCCCC(CC)COC(=O)c1ccccc1C(=O)OCC(CC)CCCC (stereo not given)			inactive	inactive			inactive		inactive			inactive	inactive	inactive		inactive			
Nc1ccc(N=Nc2ccccc2)cc1	61.1 µM (active)	61.1 µM (active)	56.1 µM (active)				inactive		43.3 µM (active)			inactive		14.1 µM (active)		inactive			
Oc1cccc(Cl)c1Cl			inactive	inactive	inactive	inactive	inactive		inactive			inactive	inactive	inactive	inactive	inactive			
[O-][Cl+3]([O-])([O-])O		inactive	inactive	inactive	inactive	inactive			inactive	inactive						inactive			
CC(C)=CCN1CC[C@@]2(C)c3cc(O)ccc3C[C@@H]1[C@@H]2C	19 µM (active)	26.9 µM (active)	60.2 µM (active)	inactive			inactive		inactive		21.4 µM (active)	inactive	inactive	inactive		inactive			
O=S(=O)(NS(=O)(=O)C(F)(F)F)C(F)(F)F		inactive	inactive	inactive	inactive	inactive			inactive	inactive									
CCC(C)c1cccc(C(C)CC)c1O (stereo not given)				inactive	inactive	inactive	inactive		inactive		61.1 µM (active)	inactive	inactive	inactive	inactive				
c1ccc2c(c1)cc1ccc3cccc4ccc2c1c34		inactive	inactive	inactive		inactive						inactive				inactive			
CN1CCc2cc(Cl)c(O)cc2[C@H]2c3ccccc3CC[C@@H]21				inactive	inactive	inactive	inactive			13.3 µM (active)	13.3 µM (active)			inactive		inactive			
CNC(=O)Oc1cc(C)cc(C(C)C)c1			inactive	inactive	inactive	inactive	inactive		inactive	inactive	inactive	inactive		inactive	inactive	inactive			
S=C=NCCc1ccccc1			inactive	inactive	inactive	inactive	inactive		inactive			inactive	inactive	54.6 µM (active)		inactive	inactive	inactive	
O=[N+]([O-])c1ccc(CCl)cc1		inactive	inactive	inactive	inactive	inactive	inactive		inactive	inactive		inactive	inactive	inactive		inactive			
CO/N=C(\C(=O)OC)c1ccccc1CO/N=C(\C)c1cccc(C(F)(F)F)c1	0.344 µM (active)	0.273 µM (active)	0.273 µM (active)		5.45 µM (active)							inactive				61.1 µM (active)			
CCOP(=S)(NC(C)C)Oc1ccccc1C(=O)OC(C)C (stereo not given)	15.4 µM (active)	13.7 µM (active)	17.2 µM (active)		61.1 µM (active)		inactive		inactive		54.5 µM (active)	inactive	inactive	inactive		38.6 µM (active)			
